Assay results: PubChem BioAssay AID1645886 (National Center for Advancing Translational Sciences (NCATS), 2021)
The whole screen tested about 16,000 compounds, of which about 260 (1.6%) were called active. Another 14% or so got no clear call; they are omitted. Calls follow the shape of the dose curve; as a rule, active = well fitted inhibition curve with a large enough effect; inconclusive = small, poorly fitted or top-dose-only effect; inactive = no such curve, though single readings can be large or run the other way. Only a selection was taken, and actives are over-represented in it overall. Some structures have more than one record in an assay (separate samples or runs), and their calls can disagree. Where a SMILES comes first, the peptide text is derived from it. Bridges are numbered along the chain shown (N, C = ends). [ ]: non-standard residue; d: D form. The star is where a group is joined. X4 = CC[C@H](C)CCCCC(=O)*; Dab = NCC[C@H](N)C(=O)O

Target: Rap guanine nucleotide exchange factor 4 (Homo sapiens) (UniProt Q8WZA2)
Sequence (Q8WZA2 whole entry, looked up): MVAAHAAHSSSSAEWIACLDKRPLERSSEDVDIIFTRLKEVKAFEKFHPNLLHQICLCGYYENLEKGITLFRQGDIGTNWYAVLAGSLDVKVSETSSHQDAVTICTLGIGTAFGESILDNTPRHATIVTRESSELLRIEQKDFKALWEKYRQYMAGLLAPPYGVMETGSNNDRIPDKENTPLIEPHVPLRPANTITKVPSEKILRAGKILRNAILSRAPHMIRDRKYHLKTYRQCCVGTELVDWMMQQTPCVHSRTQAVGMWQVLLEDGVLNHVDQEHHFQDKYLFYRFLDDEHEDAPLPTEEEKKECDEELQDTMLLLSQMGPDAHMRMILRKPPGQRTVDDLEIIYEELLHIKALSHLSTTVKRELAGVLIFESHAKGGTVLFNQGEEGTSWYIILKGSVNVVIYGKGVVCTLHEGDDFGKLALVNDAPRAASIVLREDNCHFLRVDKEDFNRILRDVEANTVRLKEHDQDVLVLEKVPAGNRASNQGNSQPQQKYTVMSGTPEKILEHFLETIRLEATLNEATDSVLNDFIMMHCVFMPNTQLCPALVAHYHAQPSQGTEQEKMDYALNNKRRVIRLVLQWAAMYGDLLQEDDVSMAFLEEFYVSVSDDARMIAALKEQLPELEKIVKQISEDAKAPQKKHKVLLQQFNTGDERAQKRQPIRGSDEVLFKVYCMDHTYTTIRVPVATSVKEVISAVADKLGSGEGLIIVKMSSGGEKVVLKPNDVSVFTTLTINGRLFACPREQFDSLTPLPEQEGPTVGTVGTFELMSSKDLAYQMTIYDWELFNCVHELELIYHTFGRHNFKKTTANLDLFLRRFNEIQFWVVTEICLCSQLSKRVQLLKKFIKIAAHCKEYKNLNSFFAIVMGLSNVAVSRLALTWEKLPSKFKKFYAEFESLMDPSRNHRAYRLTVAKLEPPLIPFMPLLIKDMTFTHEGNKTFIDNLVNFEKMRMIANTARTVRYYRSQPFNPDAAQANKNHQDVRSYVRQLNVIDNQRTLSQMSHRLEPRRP
Experiment: Validation qHTS for antagonist of cAMP-regulated guanine nucleotide exchange factor 4 (EPAC2); also: nearly all actives have a fitted effect of over 40% in size
Conditions: EPAC2 Rap1B BODIPY-GDP exchange, fluorescence; series mostly up to 112 µM
Description: Principle Investigator: Xiaodong Cheng Ph.D. The University of Texas Medical Branch, […], TX MLPCN Grant: NS066510 In multi-cellular eukaryotic organisms, the effects of cAMP are transduced by two ubiquitously-expressed intracellular cAMP receptors, the classic protein kinase A/cAMP-dependent protein kinase (PKA/cAPK) and the more recently discovered exchange protein directly activated by cAMP/cAMP-regulated guanine nucleotide exchange factor (EPAC/cAMP-GEF). Both PKA and EPAC are ubiquitously expressed in all tissues, and an increase in intracellular cAMP levels will lead to the activation of both PKA and EPAC. Therefore, careful dissections of the individual role and relative contribution of EPAC and PKA within the overall cAMP signaling in various model systems are critical for further elucidating the mechanism of cAMP signaling. To date no EPAC-specific antagonists and agonist, as well as isoform-specific agonists have been reported, and developing EPAC-specific pharmacological probes to determine the physiological functions that EPAC play in the overall cAMP-mediated signaling remains a major challenge within the research field. Furthermore, identified regulators of EPAC may lead to new mechanism-based therapeutic strategies specifically targeting the EPAC / cAMP-signaling components as EPAC has been implicated to play important roles in major human pathological conditions such as diabetes, heart disease, and cancer. This qHTS will be used to screen the Molecular Libraries Small Molecule Repository (MLSMR) as a concentration-titration series using the NCGC unique quantitative screening (qHTS) platform to find activators for EPAC1. In addition, this assay will also be used as a counterscreen for the EPAC2 qHTS. This fluorescent based assay is developed and validated for EPAC1 that measures exchange using EPAC effector Rap1 complex with BODIPY-GDP, a GDP analog with a tethered fluorophores. Activators are identified by monitoring the change in fluorescence signal as the exchanged free BODIPY-GDP has a reduced fluorescence compared to Rap1-bound BODIPY-GDP. Increase in signal (activation) is the desired outcome for the EPAC1 agonist while no activity in this assay is desired for the EPAC2 agonist counterscreen. Reference: [1] de Rooij, J., Zwartkruis, F. J., Verheijen, M. H., Cool, R. H., Nijman, S. M., Wittinghofer, A., and Bos, J.L. (1998) Nature 396, 474-477.
Briefly, three uL of reagents (100 nM EPAC2, 250 nM RAP1B-BODIPY-GDP, 50 uM GDP) were dispensed into a 1536-well Greiner black solid-bottom medium binding assay plate. Controls and test compounds (23 nL) were transferred to the plate via a Kalypsys pin tool equipped with a 1536-pin array. The plates were centrifuged at 1,000 rpm for 15 seconds followed by 5 minute incubation at room temperature. The assay plates were read at 5 minute intervals for 30 minutes in the ViewLux plate reader using 480nm excitation and 540nm emission filters. The results were normalized to the agonist positive control of 6.5 mM cAMP.
Potency is read from the fitted curve at half-maximal effect.

Potency, 56.2 µM (active) and inactive:
Oc1cc2c(cc1O)CN(C(=S)NCCc1ccc(Cl)cc1)CCC2

Potency, inactive:
CO/N=C(\C(=O)N[C@@H]1C(=O)N2C(C(=O)O)=CCS[C@H]12)c1csc(N)n1
Cc1cccc(-c2cc(=O)c3cc(C)ccc3o2)c1
CC(=O)OCC(=O)[C@@]1(O)CCC2C3CCC4=CC(=O)CC[C@]4(C)C3C(=O)C[C@]21C (stereo partly drawn)
CN1C(=O)CN2CCc3ccccc3C2c2cc(Cl)ccc21 (stereo not drawn)
O=C(OCc1ccccc1)c1ccc(O)cc1
Cc1cnc(CNc2cc(-c3c(C)noc3C)ncn2)cn1
CS(=O)(=O)N1CCC2(CC1)CN(Cc1cc(C(F)(F)F)cc(C(F)(F)F)c1)C2
COc1ccccc1-c1ccc(C(=O)N(C)C(C)c2ccon2)c(N2CCN(c3ccccc3F)CC2)n1 (stereo not drawn)
O=c1c(CCc2ccccc2)nc2cnc(N3CCNCC3)nc2n1Cc1cccs1
CN(C)C(=O)c1ccc(-c2cncnc2NC2CCNCC2)cc1
COc1ccccc1C1CN(Cc2ccccc2O)Cc2ccccc2O1 (stereo not drawn)
Cc1oc(-c2cccc(NC(=O)c3ccccc3)c2)nc1CNC(=O)c1cnc2ccccn2c1=O
C=C1O[C@@](CO)(n2cnc3c(N)ncnc32)[C@H](O)[C@@H]1O
COc1ccccc1-c1ccnc(-n2ncc(C(=O)NCCCN3CCOCC3)c2C)n1
COCCNc1ncnc2ccc(-c3ccccc3CN(C)C)cc12
CC1OC(OCC2OC(Oc3c(-c4ccc(O)c(O)c4)oc4cc(O)cc(O)c4c3=O)C(O)C(O)C2O)[C@@H](O)C(O)C1O (stereo partly drawn)
FC(F)(F)c1cccc(-c2cn[nH]c2C2CCCN(Cc3cccn3-c3ccccn3)C2)c1 (stereo not drawn)
C/C(Nc1ccc2oc(=O)ccc2c1)=C1/C(=O)CC2[C@@H]1C2(C)C (stereo partly drawn)
COC(=O)N1CCC2(CCCN(Cc3ccccc3OC)C2)CC1
Nc1ccccc1N
Cn1cccc1C(=O)N1CCC[C@@]2(CCN(Cc3nccs3)C2)C1
O=C(c1cccc(F)c1)N1CCC2(CCCN(Cc3ccncc3)C2)CC1
O=C1CCN(Cc2ccc([N+](=O)[O-])cc2)CCN1[C@H](CO)Cc1ccccc1
Cc1nc2cnc(N3CCN(C)CC3)nc2n(C[C@H]2CCCO2)c1=O
CN1CCN(c2ncc3nc(-c4ccc(Cl)cc4)c(=O)n(-c4ccccc4)c3n2)CC1
CC(=O)O[C@]1(C(C)=O)CC[C@H]2[C@@H]3C=C(C)C4=CC(=O)CC[C@]4(C)[C@H]3CC[C@@]21C
CC(C)c1cc(C(=O)N2CCOc3ccc(CN4CCC(Oc5cccnc5)CC4)cc3C2)n[nH]1
COc1ccc(-c2nc3cnc(N(C)C)nc3n(Cc3cccs3)c2=O)cc1
Cc1ccc(-c2ccnc(-n3ncc(C(=O)N(C)Cc4cccc5ncccc45)c3C3CC3)n2)o1
Cc1nc2cnc(N3CCNCC3)nc2n(CCc2ccccc2)c1=O
Cc1cnc(-n2ncc(C(=O)N3CCN(C(C)C)CC3)c2-c2ccco2)nc1-c1ccc(F)cc1
CS(=O)(=O)Nc1cccc(-c2cncnc2Nc2ccccc2)c1
CNc1ncnc2ccc(-c3cccc(NS(C)(=O)=O)c3)cc12
O=S(=O)(c1ccccc1)N1CCC2(CC1)CN(Cc1nccs1)C2
O=C(Nc1cccc(F)c1)N1CC2(CCN(C(=O)c3csnn3)CC2)C1
CCC1(C2CCN(C(=O)c3cccc(F)c3F)CC2)NC(=O)N(CCc2scnc2C)C1=O (stereo not drawn)
CC(=O)O[C@H]1CC[C@@]2(C)C(=CC[C@@H]3[C@@H]2CC[C@]2(C)C(c4cccnc4)=CC[C@@H]32)C1
Cc1cccc(CNC(=O)c2cnn(-c3nccc(-c4ccccc4F)n3)c2C2CC2)n1
COC1C[C@@H](O[C@@H]2C(C)C(=O)OC(C)C(C)C(O)C(C)C(=O)[C@@]3(CO3)CC(C)C(OC3OC(C)CC(N(C)C)C3O)C2C)OC(C)[C@@H]1O (stereo partly drawn)
COc1cccc(CN2CCC3(CC2)c2ccccc2[C@@H](NC(=O)c2ccccc2OC)[C@@H]3O)c1
COCC1CCCN(Cc2ccc3c(c2)CN(C(=O)c2ccnn2C)CCO3)C1 (stereo not drawn)
Cn1nccc1C(=O)NCC1CCC2(CCN(Cc3c(O)ccc4ccccc34)CC2)O1 (stereo not drawn)
O=C1CCC[C@@H]2C[C@@]3(C[C@@H]4CCN1[C@H]24)Nc1ccccc1NC3=NCc1ccccc1
COc1cccc(Cn2c(=O)c(-c3ccccc3)nc3cnc(OC)nc32)c1
CC1(C)OC2CC3C4CCC5=CC(=O)CCC5(C)C4(F)C(O)CC3(C)[C@]2(C(=O)CCl)O1 (stereo partly drawn)
CC(C)NC(=O)N1CCC2(CC1)CCN(C(=O)c1cccn1C)CC2
c1ccc2cc(C3=NCCN3)ccc2c1
CC(N)(C(=O)O)c1ccc(-c2nn[nH]n2)cc1 (stereo not drawn)
Cc1cc(C)cc(CN2CCc3nnc(C(NS(C)(=O)=O)C(C)C)n3CC2)c1 (stereo not drawn)
CN1CCC(=O)N([C@H](CO)Cc2ccccc2)CC1
CC(C)[C@@H]1NC(=O)[C@H](Cc2ccccc2)NC(=O)[C@@H](CC(=O)O)NC(=O)CNC(=O)[C@H](CCCNC(=N)N)NC1=O
CC(=O)O[C@]1(C(C)=O)CC[C@H]2[C@@H]3CCC4=CC(=O)CC[C@]4(C)[C@@]3(F)[C@@H](O)C[C@@]21C
O=C(Oc1cc(OC(=O)c2ccccc2)c2c(c1)OC(c1ccc(OC(=O)c3ccccc3)c(OC(=O)c3ccccc3)c1)[C@@H](OC(=O)c1ccccc1)C2)c1ccccc1 (stereo partly drawn)
O=C(c1cn(CC2CCCN(Cc3cc4ccccc4s3)C2)nn1)N1CCCC1 (stereo not drawn)
Cc1ccc(CN2CCCOCCS2(=O)=O)cc1
Cc1ccc2c(C)nc(N3CCCC(C(=O)NC(C)(C)CO)C3)nc2c1 (stereo not drawn)
CCOc1ccc2nc(N3CCCN(CCCn4cccn4)CC3)nc(C)c2c1
CC1(C)S[C@@H]2[C@H](NC(=O)COc3ccccc3)C(=O)N2C1C(=O)OCc1ccccc1 (stereo partly drawn)
N#C/C(=C\c1ccc(O)c(O)c1)C(=O)NCc1ccccc1
O=S(O)CNc1ccc(S(=O)(=O)c2ccc(NCS(=O)O)cc2)cc1
NC1CCN(O)C1=O (stereo not drawn)
CCC(C)[C@@H](N)C(=O)O (stereo partly drawn)
CC(C)NC(=O)N1CC[C@@]2(CCCN(C(=O)c3ccco3)C2)C1
COCCn1c(=O)c(-c2cccs2)nc2cncnc21
COCCn1c(=O)c(CCc2ccccc2)nc2cnc(N3CCNCC3)nc21
CN(C)c1ccc(/C=C/c2c3ccccc3nc3ccccc23)cc1
CC(C)=CC1C(C(=O)O)C1(C)C (stereo not drawn)
CC(C)C1=CC2=CC[C@H]3[C@](C)(C(=O)O)CCC[C@]3(C)C2CC1 (stereo partly drawn)
Cc1cnc(CNc2nc(-c3cccnc3)nc3ccccc23)cn1
COc1ccc(Oc2ncc3nc(C)c(=O)n(-c4ccccc4)c3n2)cc1
C/C=C/C=N/NC(=O)c1ccncc1
CC[C@H](C)CCCCC(=O)N[C@@H](CCN)C(=O)N[C@H](C(=O)N[C@@H](CCN)C(=O)N[C@H]1CCNC(=O)[C@@H]([C@H](C)O)NC(=O)[C@H](CCN)NC(=O)[C@H](CCN)NC(=O)[C@H](CC(C)C)NC(=O)[C@@H](CC(C)C)NC(=O)[C@H](CCN)NC1=O)[C@@H](C)O (X4-[Dab]T[Dab][Dab][Dab][dL]L[Dab][Dab][dT]; lactam 4-C)
O=C(O)CCCc1ccccc1
COc1ccc(NC(=O)N2CC3(CCN(C(=O)c4cccn4C)CC3)C2)cc1
O=C1CCNCCN1[C@H](CO)Cc1ccccc1
O=C1C(c2ccccn2)=[N+]([O-])c2ccccc21
COc1ccc(CN2CCC3(CCC(CNC(=O)c4ccco4)O3)CC2)cc1OC (stereo not drawn)
CC(C)c1cnc(NC(=O)Cc2ccccc2)s1
O=c1ccn([C@@H]2O[C@H](COP(=O)(O)OP(=O)(O)OP(=O)(O)O)[C@@H](O)[C@H]2O)c(=O)[nH]1
Cc1nnc(C(=O)NC(C)(C)c2nc(C(=O)NCc3ccc(F)cc3)c(O)c(=O)n2C)o1
CN[C@@H]1[C@H](O[C@H]2[C@H](O[C@H]3[C@H](O)[C@@H](O)[C@H](N=C(N)N)[C@@H](O)[C@@H]3N=C(N)N)O[C@@H](C)[C@]2(O)CO)O[C@@H](CO)[C@H](O)[C@H]1O
Cc1cccc(CNc2ccnc(-c3cccnc3)n2)c1
CC(C)(C)c1ccc(C(=O)C[N+]2(C)CCCc3ccccc32)cc1 (stereo not drawn)
CC(=O)/C(C)=N\O
COCCN1CCN(C(=O)c2sc3ncnc(NCC4CCCO4)c3c2C)CC1 (stereo not drawn)
O=C(c1ccco1)N1CCC2(CC1)CCN(c1ncccn1)CC2
COc1ccccc1C(=O)N[C@@H]1c2ccccc2C2(CCN(C(=O)c3csnn3)CC2)[C@H]1OC
COCCn1c(=O)c(-c2ccccc2)nc2cnc(N3CCOCC3)nc21
COc1cccc(Nc2ncc3ncc(=O)n(C4CC4)c3n2)c1
Cc1ccc(-c2ncc(Cl)cc2-c2ccc(S(C)(=O)=O)cc2)cn1
COc1ccc2c(=O)cc(-c3ccccc3)oc2c1O
COc1ccc(CN(C)CCn2cc(C(=O)N3CCSCC3)nn2)cc1C
N#Cc1cccc(-c2ccc3ncnc(NCc4cccs4)c3c2)c1
Nc1nc2[nH]c(=O)c(=O)[nH]c2c(=O)[nH]1
N#Cc1ccc(CN2CCCC3(CCN(C(=O)c4ccco4)CC3)C2)cc1
COCCn1c(=O)c(-c2ccc(OC)cc2)nc2cnc(Oc3cccc(Cl)c3)nc21
COc1ccccc1CN1CC2(CCN(S(=O)(=O)c3ccccc3)CC2)C1
COCCn1c(=O)c(CCc2ccccc2)nc2cncnc21
CC1(C)C=CC(=O)[C@]2(C)C1CC(=O)[C@]1(C)C2CC[C@@]2(C)C(c3ccoc3)OC(=O)C3OC321 (stereo partly drawn)
CC(=O)OCC(=O)C1CCC2C3CCC4=CC(=O)CC[C@@]4(C)C3CC[C@]12C (stereo partly drawn)
CC[C@H](C)CCCCC(=O)N[C@@H](CCN)C(=O)N[C@H](C(=O)N[C@@H](CCN)C(=O)N[C@H]1CCNC(=O)[C@H]([C@@H](C)O)NC(=O)[C@H](CCN)NC(=O)[C@H](CCN)NC(=O)[C@H](CC(C)C)NC(=O)[C@@H](CC(C)C)NC(=O)[C@H](CCN)NC1=O)[C@@H](C)O (X4-[Dab]T[Dab][Dab][Dab][dL]L[Dab][Dab]T; lactam 4-C)
O=C(O)C[C@@H]1NC(=O)[C@H](Cc2ccccc2)NC1=O
COc1ccc2c(c1)NC(=O)C2CC(=O)N1CCOc2c(cc(-c3cnc4ccccc4c3)cc2OC)C1 (stereo not drawn)
CC1(C)O[C@@H]2C[C@@H]3[C@H]4C[C@@H](F)C5=CC(=O)C=C[C@]5(C)[C@@]4(F)[C@@H](O)C[C@]3(C)[C@]2(C(=O)CO)O1
C=C(C)C1CC=C(CO)CC1 (stereo not drawn)

Potency, active:
CCCCCCc1ccc(O)cc1O 39.8 µM

Potency, 44.7 µM (active) and inactive:
Oc1c(Cl)cc(Cl)c(Cl)c1Cc1c(O)c(Cl)cc(Cl)c1Cl
